Among the test systems are DU-145 prostate; K-562 leukemia; MALME-3M melanoma; MDA-MB-231 breast; RXF 393 renal; SF-268 CNS; SF-295 CNS; SF-539 CNS; UACC-257 melanoma; M14 melanoma.
Common to all, as to experiment: NCI-60 one-dose screen, 48 h (100 = growth as untreated, 0 = no growth, -100 = all killed)
Conditions in all cases: 10 µM

The panel holds about 83,000 compounds, 20% with a hit somewhere; the sample as a whole holds those more often.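 Note: values are percent growth. 100 is the growth of untreated cells, values between 100 and 0 indicate rising inhibition; between -100 and 0 indicates cell death.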 Unmarked numbers belong to inactive results. The source made the active and inactive calls. Rule for the calls: active = growth percent below 10; inactive = the rest.

As for `COc1ccc(NC(=O)Nc2ccc(OCC(=O)N=Nc3c(O)[nH]c4ccc([N+](=O)[O-])cc34)cc2)cc1`, the growth with DU-145 prostate is 91%; in the assay on K-562 leukemia, 95.7%; with MALME-3M melanoma, 94.5%; in the assay on MDA-MB-231 breast, 56%; in the assay on RXF 393 renal, 107%; with SF-268 CNS, 63.7%. The growth in the assay on SF-295 CNS was 100%; in the assay with SF-539 CNS, 73.3%; with UACC-257 melanoma, 107%; in the assay on M14 melanoma it was 118%.

`C=C1CCC2C3(C)COC(c4ccccc4F)OC3CCC2(C)C1C/C=C1/C(=O)OCC1O` (stereo not given): the growth with DU-145 prostate was -27.8% (active); in the assay with K-562 leukemia it was 12.3%; with MALME-3M melanoma, -76.8% (active); in the assay on MDA-MB-231 breast, -54% (active); with RXF 393 renal, -68.5% (active); in the assay on SF-268 CNS, 58%. The growth is -36.1% (active) in the assay with SF-295 CNS, -87.5% (active) in the assay on SF-539 CNS, -77.6% (active) in the assay with UACC-257 melanoma and -54.1% (active) in the assay on M14 melanoma.

Regarding `O=C(O)CCCCCCCCCCN1C(=O)/C(=C/c2cnc(-c3ccccc3)s2)SC1=S`, the growth in the assay on DU-145 prostate is 80.4%; in the assay with K-562 leukemia, 23.6%; with MALME-3M melanoma, 103%; with MDA-MB-231 breast, 100%; with RXF 393 renal it was 116%; with SF-268 CNS it was 112%. Also, the growth in the assay on SF-295 CNS is 83.3%; with SF-539 CNS, 110%; with UACC-257 melanoma it was 101%; with M14 melanoma, 101%.

Take `Cc1ccc(NCC(=O)Nn2c(COc3ccccc3)nc3ccccc3c2=O)cc1`: the growth is 85.9% in the assay on DU-145 prostate; 88.2% in the assay on K-562 leukemia; 80.8% in the assay on MALME-3M melanoma; 62% in the assay with MDA-MB-231 breast; 51.3% in the assay on RXF 393 renal; 49.8% with SF-268 CNS. In addition, the growth in the assay with SF-295 CNS is 58%; in the assay on SF-539 CNS, 51.4%; with UACC-257 melanoma, 83.6%; in the assay with M14 melanoma, 93.3%.

As to `O=c1oc2ccc(-c3ccc(F)cc3F)cc2c(=O)n1-c1ccc(Cl)c(C(F)(F)F)c1`, the growth with DU-145 prostate was 14.2%; in the assay with K-562 leukemia it was 10.1%; with MALME-3M melanoma, -26.7% (active); in the assay with MDA-MB-231 breast, -19.8% (active); in the assay on RXF 393 renal it was -14.3% (active); in the assay on SF-268 CNS, 12%. The growth with SF-295 CNS was -74% (active); in the assay on SF-539 CNS, -7.49% (active); with UACC-257 melanoma, -5.73% (active); in the assay on M14 melanoma, 21.5%.

Consider `COc1ccc2[nH]c(=O)c(CSc3cccc(N)c3)cc2c1`, for which the growth in the assay with DU-145 prostate was 59.4%; in the assay with K-562 leukemia, 15.6%; in the assay with MALME-3M melanoma, 97.1%; in the assay with MDA-MB-231 breast, 72.7%; in the assay on RXF 393 renal, 84.8%; with SF-268 CNS, 58%. Also, the growth in the assay on SF-295 CNS was 31.2%; in the assay with SF-539 CNS, 71.3%; in the assay on UACC-257 melanoma, 62.3%; in the assay on M14 melanoma, 24%.

For `O=C(c1ccc(Cl)cc1)C1[C@H](c2ccc(Br)cc2)[C@@H](c2ccccc2)NC12C(=O)Nc1ccc(Br)cc12` (stereo not given in full), the growth in the assay on DU-145 prostate is -43.2% (active); in the assay on K-562 leukemia, -37.6% (active); in the assay with MALME-3M melanoma, -95.5% (active); with MDA-MB-231 breast it was -96.1% (active); in the assay with RXF 393 renal, -94.8% (active); in the assay with SF-268 CNS it was -28.6% (active). The growth was -97.2% (active) with SF-295 CNS, -88.8% (active) in the assay with SF-539 CNS, -71.3% (active) in the assay on UACC-257 melanoma and 3.03% (active) in the assay on M14 melanoma.

With `O=C(c1ccc(O)cc1)C1[C@H](c2ccccc2Br)[C@@H](c2ccccc2)NC12C(=O)Nc1ccc(Cl)cc12` (stereo not given in full), the growth is 32.5% in the assay on DU-145 prostate; 7.61% (active) with K-562 leukemia; -10.7% (active) with MALME-3M melanoma; -57.3% (active) in the assay with MDA-MB-231 breast; -19.5% (active) with RXF 393 renal; 27.7% in the assay with SF-268 CNS. Besides, the growth in the assay with SF-295 CNS is -6.39% (active); in the assay on SF-539 CNS, 8.24% (active); with UACC-257 melanoma it was 25%; in the assay with M14 melanoma it was 28.4%.

Consider `COc1ccc2c3nc4cc(C)c(C)cc4nc3n(CCN(C)C)c2c1`, for which the growth is -3.48% (active) in the assay on DU-145 prostate; 3.09% (active) in the assay on K-562 leukemia; -86% (active) in the assay with MALME-3M melanoma; -10% (active) in the assay with MDA-MB-231 breast; -25.5% (active) in the assay with RXF 393 renal; 27.8% in the assay with SF-268 CNS. The growth in the assay with SF-295 CNS is -59.4% (active); in the assay with SF-539 CNS, -88.1% (active); with UACC-257 melanoma, 10.5%; with M14 melanoma it was -73.5% (active).

`COc1cc(/C=C/C(=O)c2cc(OC)c(OC)c(OC)c2)ccc1Oc1nc(Nc2ccc(F)cc2)nc(N(C)C)n1`: the growth is -35.8% (active) with DU-145 prostate; 2.36% (active) in the assay with K-562 leukemia; -40.3% (active) in the assay with MALME-3M melanoma; -60% (active) in the assay on MDA-MB-231 breast; -74.9% (active) in the assay on RXF 393 renal; 27.7% in the assay on SF-268 CNS. The growth was -55.2% (active) with SF-295 CNS, -80.6% (active) with SF-539 CNS, -30.5% (active) in the assay on UACC-257 melanoma and -27.5% (active) in the assay on M14 melanoma.

With `COc1cccc(/C=N/NC(=O)c2ccc3nc(-c4ccc(Cl)cc4)[nH]c3c2)c1O`, the growth was -96.1% (active) with DU-145 prostate; -37.2% (active) in the assay on K-562 leukemia; -96.3% (active) with MALME-3M melanoma; -72.8% (active) in the assay on MDA-MB-231 breast; -96.5% (active) in the assay with RXF 393 renal; -79% (active) with SF-268 CNS. Also, the growth is -91.3% (active) in the assay on SF-295 CNS, -99% (active) in the assay with SF-539 CNS, -83.8% (active) with UACC-257 melanoma and -79.5% (active) in the assay with M14 melanoma.

For `COc1csc(/C=N/NC(=O)c2[nH]c3ccc(Br)cc3c2-c2ccccc2)c1`, the growth with DU-145 prostate is 7.13% (active); in the assay with K-562 leukemia, 4.06% (active); in the assay with MALME-3M melanoma it was 30.9%; with MDA-MB-231 breast, 3.77% (active); in the assay with RXF 393 renal, 23.3%; with SF-268 CNS, 23.5%. For the same molecule, the growth with SF-295 CNS was -10.2% (active); in the assay on SF-539 CNS it was -39.8% (active); in the assay with UACC-257 melanoma it was 34.8%; in the assay with M14 melanoma it was 11.5%.

As to `O=C(O)CCCCCCCCCCN1C(=O)/C(=C/c2cnc(-c3ccc(Cl)cc3)s2)SC1=S`, the growth in the assay on DU-145 prostate is 13.2%; with K-562 leukemia, 22.1%; in the assay on MALME-3M melanoma, 80.6%; in the assay with MDA-MB-231 breast, 48.9%; in the assay on RXF 393 renal it was 77.4%; in the assay with SF-268 CNS it was 49.4%. In addition, the growth is 8.83% (active) in the assay with SF-295 CNS, 36.4% with SF-539 CNS, 87.6% with UACC-257 melanoma and 16.5% in the assay with M14 melanoma.
